From PubChem BioAssay (NCATS) come the findings set out here.

Records with an inconclusive call do not appear. Where a call stands in place of a potency, no number is given. The source made the active and inactive calls. Calls come from the whole dose curve; as a rule, active = well fitted curve in the direction sought with a large enough effect; inconclusive = small, poorly fitted or top-dose-only effect, or another doubt; inactive = no such curve, though single readings can be large; an effect the other way counts as inactive or inconclusive.

One experiment can be described thus: qHTS of pediatric cancer cell lines to identify multiple opportunities for drug repurposing: Primary screen for MG 63 (6-TG R) cells (AID 1347105). Note: nearly all actives have a fitted effect of over 50% in size. Note: potency is the fitted concentration of half-maximal effect. To be noted: MG 63 (6-TG R) viability, CellTiter-Glo, 48 h; series mostly up to 46 µM. Put shortly:
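ATP-based luminescence (CellTiter-Glo) quantifies viability after a 48-hour exposure. Compounds are dosed across 8 or 11 final concentrations; DMSO and 2.3 µM bortezomib serve as controls.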
On the technique in general: qHTS replaces the single test concentration by a dilution series.
As for `CCC(C)SSc1ncc[nH]1` (centres undefined), the Potency was 23.5 µM (active). For `NC(=O)c1nnn(Cc2cc(Cl)c(C(=O)c3ccc(Cl)cc3)c(Cl)c2)c1N`, the Potency result is “inactive”. The same measure, in the same setting: with `Cc1ccc(C(=O)N(CCCN)[C@@H](c2oc3cc(Cl)ccc3c(=O)c2Cc2ccccc2)C(C)C)cc1` the entry was “inactive”. Still for that read-out and setting: with `CN(C)S(=O)(=O)c1ccc2c(c1)C(=Cc1cc3c([nH]1)CCCC3)C(=O)N2` the entry was “inactive”; with `CC(C)n1c(C=C[C@H](O)C[C@H](O)CC(=O)O)c(-c2ccc(F)cc2)c2ccccc21`, 1.48 µM (active); with `Nc1ccn([C@@H]2O[C@H](CO)[C@@H](O)[C@H]2O)c(=O)n1`, “inactive”.

On to `Cc1csc(-c2nnc(Nc3ccc(Oc4ncccc4-c4ccnc(N)n4)cc3)c3ccccc23)c1`, for which the Potency result is “inactive”. The same measure, in the same setting: with `OC(c1cc(C(F)(F)F)nc2c(C(F)(F)F)cccc12)C1CCCCN1` (centres undefined) the entry was “inactive”; with `COc1ccc2c(c1)c(C1=C(c3c[nH]c4ccccc34)C(=O)NC1=O)cn2CCCN(C)C`, “inactive”; with `OCCn1cc(-c2ccc3c(c2)CCC3=NO)c(-c2ccncc2)n1`, “inactive”. For `COc1cc2c(cc1OC)CC(=O)N(CCCN(C)C[C@H]1Cc3cc(OC)c(OC)cc31)CC2`, the Potency entry was “inactive”. `C[C@H]1COC2=C1C(=O)C(=O)c1c2ccc2c1CCCC2(C)C`: the Potency result was “inactive”.

`CNC(=O)[C@H](Cc1ccccc1)NC(=O)[C@H](CC(C)C)[C@H](CSc1cccs1)C(=O)NO`: the Potency result was “inactive”.

Regarding `CNc1nc(-c2ccc3c(N)n[nH]c3c2)cc(N2C[C@@H](C(=O)NC3CCCCC3)CC[C@@H]2C)n1`, the Potency is 3.72 µM (active). On the same count and under the same terms, with `CN(C)CCCNC(=O)c1ccc(-c2cc(O)c3ncccc3c2)cc1` the entry was “inactive”; with `COC(=O)N1CCN(Cc2cccc(NC(=O)Nc3ccc(C)nc3)c2F)CC1`, “inactive”; with `Cc1ccc2c(c1)c1c(n2CCc2ccc(C)nc2)CCN(C)C1`, “inactive”. Take `CCCCCCOC(=O)N=C(N)c1ccc(NCc2nc3cc(C(=O)N(CCC(=O)OCC)c4ccccn4)ccc3n2C)cc1`: the Potency entry was “inactive”. `CC(=O)Nc1cccc(-n2c(=O)n(C3CC3)c(=O)c3c(Nc4ccc(I)cc4F)n(C)c(=O)c(C)c32)c1`: the Potency result is “inactive”. The same measure, in the same setting: with `Cc1ccc(NC(=O)c2ccc(CN3CCN(C)CC3)cc2)cc1Nc1nc(-c2cccnc2)cs1` the entry was “inactive”; with `COc1ccc2c(c1)CC[C@H]1[C@@H]2CC[C@]2(C)[C@@H](NCCCCCCN3C(=O)C=CC3=O)CC[C@H]12`, “inactive”.

Take `COc1ccc(Cn2ccc3ccc(C(=O)NO)cc32)cc1`: the Potency entry was “inactive”. The same measure, in the same setting: with `C[C@@]1(c2cc(-c3cncnc3)c(F)cc2F)CCSC(N)=N1` the entry was “inactive”.

The nature of the next experiment: qHTS of pediatric cancer cell lines to identify multiple opportunities for drug repurposing: Primary screen for control Hh wild type fibroblast cells (AID 1347106).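 Note: a drop in luminescence marks cytotoxicity and a rise apparent proliferation; nearly all actives have a fitted effect of over 55% in size.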 To be noted: Hh wild-type fibroblast viability, CellTiter-Glo luminescence, 48 h; series mostly up to 46 µM. Put shortly:
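Cells (500-1,000/well) in growth media were settled 5 h at 37 degrees C, then given compounds for 48 h. Viability was read as CellTiter-Glo luminescence. Primary runs used MIPE at 11 points (0.78 nM-46 µM) and NPC at 8 points (0.59 nM-46 µM); follow-ups used 11 points.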
In the case of `CCc1cc(-c2n[nH]c(C)c2-c2ccc3c(c2)OCCO3)c(O)cc1O`, the Potency result is “inactive”. With `CCC(C)SSc1ncc[nH]1` (centres undefined), the Potency entry is “inactive”. Take `NC(=O)c1nnn(Cc2cc(Cl)c(C(=O)c3ccc(Cl)cc3)c(Cl)c2)c1N`: the Potency entry is “inactive”. Still for that read-out and setting: with `Cc1ccc(C(=O)N(CCCN)[C@@H](c2oc3cc(Cl)ccc3c(=O)c2Cc2ccccc2)C(C)C)cc1` the entry was “inactive”. Turning to `CN1CCN(c2cccc(Nc3nc4c(-c5ccc(S(C)(=O)=O)cc5)cccn4n3)c2)CC1`, the Potency entry was “inactive”.

For the molecule `Cc1csc(-c2nnc(Nc3ccc(Oc4ncccc4-c4ccnc(N)n4)cc3)c3ccccc23)c1`, the Potency result is “inactive”.

With `OC(c1cc(C(F)(F)F)nc2c(C(F)(F)F)cccc12)C1CCCCN1` (centres undefined), the Potency result was “inactive”. Still for that read-out and setting: with `COc1ccc2c(c1)c(C1=C(c3c[nH]c4ccccc34)C(=O)NC1=O)cn2CCCN(C)C` the entry was “inactive”; with `O=C(Nc1cccc(Cl)c1)Nc1ncc(CCNc2ncnc3ccsc23)s1`, “inactive”.

`C[C@H]1COC2=C1C(=O)C(=O)c1c2ccc2c1CCCC2(C)C`: the Potency result was “inactive”.

Take `CNC(=O)[C@H](Cc1ccccc1)NC(=O)[C@H](CC(C)C)[C@H](CSc1cccs1)C(=O)NO`: the Potency result was “inactive”. On to `CC1=C[C@@H]2[C@@H]([C@@H](O)C[C@@]3(C)[C@H]2C[C@@H](C)[C@]3(O)C(=O)CO)[C@@]2(C)Cc3cnn(-c4ccccc4)c3C=C12`, for which the Potency entry is “inactive”. Same read-out and setting: with `CCC(c1ccc(O)cc1)C(CC)c1ccc(O)cc1` (centres undefined) the entry was “inactive”; with `O=C(c1ccc(C=Cc2n[nH]c3ccccc23)cc1)N1CCNCC1`, “inactive”. For `CCn1c(-c2nonc2N)nc2cncc(CNC3CCNCC3)c21`, the Potency entry is “inactive”. Still for that read-out and setting: with `CNc1nc(-c2ccc3c(N)n[nH]c3c2)cc(N2C[C@@H](C(=O)NC3CCCCC3)CC[C@@H]2C)n1` the entry was “inactive”. `Clc1ccc(COC(Cn2ccnc2)c2ccc(Cl)cc2Cl)c(Cl)c1` (centres undefined): the Potency entry is “inactive”. Take `COC(=O)N1CCN(Cc2cccc(NC(=O)Nc3ccc(C)nc3)c2F)CC1`: the Potency entry was “inactive”. On to `Cc1ccc2c(c1)c1c(n2CCc2ccc(C)nc2)CCN(C)C1`, for which the Potency result was “inactive”. Still for that read-out and setting: with `CC(O)=C(C#N)C(=O)Nc1ccc(C(F)(F)F)cc1` the entry was “inactive”; with `CCCCCCOC(=O)N=C(N)c1ccc(NCc2nc3cc(C(=O)N(CCC(=O)OCC)c4ccccn4)ccc3n2C)cc1`, “inactive”.

In the case of `CC(=O)Nc1cccc(-n2c(=O)n(C3CC3)c(=O)c3c(Nc4ccc(I)cc4F)n(C)c(=O)c(C)c32)c1`, the Potency entry was “inactive”. For the molecule `Cc1ccc(NC(=O)c2ccc(CN3CCN(C)CC3)cc2)cc1Nc1nc(-c2cccnc2)cs1`, the Potency result was “inactive”.

For `Cc1ccc(S(=O)(=O)Nc2nc3ccccc3nc2Nc2ccc3nsnc3c2)cc1`, the Potency entry was “inactive”. Still for that read-out and setting: with `COc1ccc2c(c1)CC[C@H]1[C@@H]2CC[C@]2(C)[C@@H](NCCCCCCN3C(=O)C=CC3=O)CC[C@H]12` the entry was “inactive”; with `COc1ccc(Cn2ccc3ccc(C(=O)NO)cc32)cc1`, “inactive”.
